Assay results published in the supplement of paper PMC11732987, “Enantioselective OTUD7B fragment discovery through chemoproteomics screening and high-throughput optimisation” (Communications Chemistry, 2025).

How the values were obtained:
Assay in all cases: log2 ratio of Biotin-Ahx-Ub-VS probe labelling (fragment/DMSO); higher = less target engagement (more negative = stronger competition), active = hit call of the paper (q ≤ 0.05, log2 ratio ≤ -1)
Conditions in all cases: compound concentration: 200 uM; treatment time: 3 h
USP34 = USP34 (UniProt Q70CQ2)
Procedure, shortened: (§1)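 Labelled DUBs from HEK293T lysate were NeutrAvidin-enriched, digested with LysC and trypsin, and run by diaPASEF LC-MS/MS. Before that, each 495 µg sample in Tris/CHAPS/IGEPAL buffer with protease inhibitors was treated in triplicate with fragment at 200 µM or vehicle for 3 h, then with Biotin-Ahx-Ub-VS at 0.5 µM final for 1 h. Values are average log2 ratios of fragment over vehicle by unpaired t-test, based on global-median-normalised Spectronaut label-free quantities from proteins with ≥2 unique peptides.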

USP36 = target: T1, USP36 (UniProt Q9P275)
T1 sequence (whole entry): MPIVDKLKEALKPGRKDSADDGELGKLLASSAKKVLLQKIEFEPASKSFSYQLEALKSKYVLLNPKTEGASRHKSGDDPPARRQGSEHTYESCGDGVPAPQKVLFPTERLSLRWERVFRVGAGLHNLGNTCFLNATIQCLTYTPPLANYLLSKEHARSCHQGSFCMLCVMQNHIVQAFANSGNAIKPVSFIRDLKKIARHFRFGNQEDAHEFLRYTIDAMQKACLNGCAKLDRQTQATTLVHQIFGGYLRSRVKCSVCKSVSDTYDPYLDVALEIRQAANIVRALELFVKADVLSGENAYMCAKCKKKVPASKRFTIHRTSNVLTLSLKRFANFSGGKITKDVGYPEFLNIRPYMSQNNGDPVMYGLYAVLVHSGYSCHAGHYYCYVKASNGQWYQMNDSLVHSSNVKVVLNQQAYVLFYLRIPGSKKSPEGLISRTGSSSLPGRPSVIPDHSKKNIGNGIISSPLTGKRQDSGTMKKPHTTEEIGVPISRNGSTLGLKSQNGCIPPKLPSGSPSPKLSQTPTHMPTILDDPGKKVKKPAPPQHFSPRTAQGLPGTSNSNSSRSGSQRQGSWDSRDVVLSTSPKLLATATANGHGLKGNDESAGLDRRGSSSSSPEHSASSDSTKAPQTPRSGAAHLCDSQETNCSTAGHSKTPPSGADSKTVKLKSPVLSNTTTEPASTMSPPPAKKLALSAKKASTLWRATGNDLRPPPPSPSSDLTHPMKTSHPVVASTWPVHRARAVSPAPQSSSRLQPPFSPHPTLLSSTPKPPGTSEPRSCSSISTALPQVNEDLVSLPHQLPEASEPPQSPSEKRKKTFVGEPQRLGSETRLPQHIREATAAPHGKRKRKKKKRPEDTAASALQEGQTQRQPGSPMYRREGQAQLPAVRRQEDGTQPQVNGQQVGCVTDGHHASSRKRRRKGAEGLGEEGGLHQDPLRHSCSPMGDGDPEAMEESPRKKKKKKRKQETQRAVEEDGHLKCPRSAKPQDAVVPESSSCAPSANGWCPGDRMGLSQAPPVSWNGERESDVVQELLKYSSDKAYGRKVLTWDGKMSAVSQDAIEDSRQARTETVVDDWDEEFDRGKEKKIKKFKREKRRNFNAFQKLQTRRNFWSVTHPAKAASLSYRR
Procedure, shortened: as §1

USP38 = target: T2, USP38 (UniProt Q8NB14)
T2 sequence (whole entry): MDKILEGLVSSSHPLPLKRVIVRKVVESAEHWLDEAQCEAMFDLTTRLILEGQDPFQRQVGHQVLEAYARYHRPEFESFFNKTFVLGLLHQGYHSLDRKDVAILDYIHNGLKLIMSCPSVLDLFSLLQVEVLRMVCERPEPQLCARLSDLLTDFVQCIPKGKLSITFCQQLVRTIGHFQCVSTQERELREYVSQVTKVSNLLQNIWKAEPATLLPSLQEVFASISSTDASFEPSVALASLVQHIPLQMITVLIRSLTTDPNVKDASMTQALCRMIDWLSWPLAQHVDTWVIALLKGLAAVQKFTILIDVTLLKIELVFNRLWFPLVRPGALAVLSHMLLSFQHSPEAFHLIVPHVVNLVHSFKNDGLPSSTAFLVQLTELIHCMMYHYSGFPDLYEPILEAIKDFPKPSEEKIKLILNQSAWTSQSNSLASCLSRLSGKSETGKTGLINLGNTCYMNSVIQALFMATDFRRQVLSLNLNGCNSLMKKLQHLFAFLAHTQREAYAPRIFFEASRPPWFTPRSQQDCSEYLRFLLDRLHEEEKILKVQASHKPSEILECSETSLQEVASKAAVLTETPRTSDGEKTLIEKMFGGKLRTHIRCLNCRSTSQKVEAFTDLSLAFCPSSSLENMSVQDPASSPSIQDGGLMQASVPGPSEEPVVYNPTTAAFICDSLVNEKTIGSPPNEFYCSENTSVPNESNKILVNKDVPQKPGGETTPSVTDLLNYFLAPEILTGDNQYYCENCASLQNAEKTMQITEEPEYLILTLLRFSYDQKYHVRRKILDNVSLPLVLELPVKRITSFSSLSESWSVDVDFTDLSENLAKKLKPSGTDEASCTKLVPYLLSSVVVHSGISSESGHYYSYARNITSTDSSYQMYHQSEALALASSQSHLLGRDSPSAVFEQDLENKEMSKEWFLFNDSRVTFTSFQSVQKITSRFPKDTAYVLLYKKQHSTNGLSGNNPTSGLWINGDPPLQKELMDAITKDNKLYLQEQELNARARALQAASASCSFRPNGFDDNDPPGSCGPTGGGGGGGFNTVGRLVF
Procedure, shortened: as §1

USP39 = target: T3, USP39 (UniProt Q53GS9)
T3 sequence (whole entry): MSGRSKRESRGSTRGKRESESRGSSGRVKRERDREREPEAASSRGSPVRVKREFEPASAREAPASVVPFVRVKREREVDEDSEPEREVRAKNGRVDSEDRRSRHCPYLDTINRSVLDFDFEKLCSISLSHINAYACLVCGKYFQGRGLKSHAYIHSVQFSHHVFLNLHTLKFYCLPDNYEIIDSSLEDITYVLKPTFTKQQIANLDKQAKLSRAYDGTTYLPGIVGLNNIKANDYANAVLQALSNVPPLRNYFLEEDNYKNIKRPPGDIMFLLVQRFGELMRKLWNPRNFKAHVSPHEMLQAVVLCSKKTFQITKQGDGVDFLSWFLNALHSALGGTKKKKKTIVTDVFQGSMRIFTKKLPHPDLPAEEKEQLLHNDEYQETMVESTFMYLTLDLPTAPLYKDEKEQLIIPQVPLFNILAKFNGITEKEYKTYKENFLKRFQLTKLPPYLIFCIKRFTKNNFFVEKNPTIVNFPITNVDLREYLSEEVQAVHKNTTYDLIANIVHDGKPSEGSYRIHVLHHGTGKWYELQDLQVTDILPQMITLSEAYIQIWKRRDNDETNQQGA
Procedure, shortened: as §1

USP4 = target: T4, USP4 (UniProt Q13107)
T4 sequence (whole entry): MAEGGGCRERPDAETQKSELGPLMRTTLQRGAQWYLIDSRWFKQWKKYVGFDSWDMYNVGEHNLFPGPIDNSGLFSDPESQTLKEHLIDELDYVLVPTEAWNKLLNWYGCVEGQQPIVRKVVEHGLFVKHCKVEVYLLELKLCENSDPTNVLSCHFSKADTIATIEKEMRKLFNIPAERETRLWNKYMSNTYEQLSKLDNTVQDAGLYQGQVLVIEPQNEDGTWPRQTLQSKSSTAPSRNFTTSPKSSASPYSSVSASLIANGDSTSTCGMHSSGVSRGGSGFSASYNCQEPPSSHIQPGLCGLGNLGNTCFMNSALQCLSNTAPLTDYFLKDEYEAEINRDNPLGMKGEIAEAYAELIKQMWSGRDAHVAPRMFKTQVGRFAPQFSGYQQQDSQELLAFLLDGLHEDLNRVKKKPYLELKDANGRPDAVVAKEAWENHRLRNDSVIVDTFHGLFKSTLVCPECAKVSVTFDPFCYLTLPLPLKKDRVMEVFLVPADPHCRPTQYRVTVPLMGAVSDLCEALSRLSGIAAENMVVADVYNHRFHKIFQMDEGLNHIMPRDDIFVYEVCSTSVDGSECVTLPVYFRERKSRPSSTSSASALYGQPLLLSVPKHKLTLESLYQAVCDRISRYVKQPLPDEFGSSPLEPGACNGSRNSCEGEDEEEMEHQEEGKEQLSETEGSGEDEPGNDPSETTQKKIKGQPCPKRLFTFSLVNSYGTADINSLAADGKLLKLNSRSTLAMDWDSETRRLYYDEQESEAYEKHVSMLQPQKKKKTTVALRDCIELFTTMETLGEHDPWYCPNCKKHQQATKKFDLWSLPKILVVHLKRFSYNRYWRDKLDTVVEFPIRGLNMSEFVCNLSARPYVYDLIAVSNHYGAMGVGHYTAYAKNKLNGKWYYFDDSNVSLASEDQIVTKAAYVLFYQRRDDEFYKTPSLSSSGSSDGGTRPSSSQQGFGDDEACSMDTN
Procedure, shortened: as §1

Measured: log2 ratio of Biotin-Ahx-Ub-VS probe labelling

Sequence of USP34 (Q70CQ2 whole entry, the tested form may be a part): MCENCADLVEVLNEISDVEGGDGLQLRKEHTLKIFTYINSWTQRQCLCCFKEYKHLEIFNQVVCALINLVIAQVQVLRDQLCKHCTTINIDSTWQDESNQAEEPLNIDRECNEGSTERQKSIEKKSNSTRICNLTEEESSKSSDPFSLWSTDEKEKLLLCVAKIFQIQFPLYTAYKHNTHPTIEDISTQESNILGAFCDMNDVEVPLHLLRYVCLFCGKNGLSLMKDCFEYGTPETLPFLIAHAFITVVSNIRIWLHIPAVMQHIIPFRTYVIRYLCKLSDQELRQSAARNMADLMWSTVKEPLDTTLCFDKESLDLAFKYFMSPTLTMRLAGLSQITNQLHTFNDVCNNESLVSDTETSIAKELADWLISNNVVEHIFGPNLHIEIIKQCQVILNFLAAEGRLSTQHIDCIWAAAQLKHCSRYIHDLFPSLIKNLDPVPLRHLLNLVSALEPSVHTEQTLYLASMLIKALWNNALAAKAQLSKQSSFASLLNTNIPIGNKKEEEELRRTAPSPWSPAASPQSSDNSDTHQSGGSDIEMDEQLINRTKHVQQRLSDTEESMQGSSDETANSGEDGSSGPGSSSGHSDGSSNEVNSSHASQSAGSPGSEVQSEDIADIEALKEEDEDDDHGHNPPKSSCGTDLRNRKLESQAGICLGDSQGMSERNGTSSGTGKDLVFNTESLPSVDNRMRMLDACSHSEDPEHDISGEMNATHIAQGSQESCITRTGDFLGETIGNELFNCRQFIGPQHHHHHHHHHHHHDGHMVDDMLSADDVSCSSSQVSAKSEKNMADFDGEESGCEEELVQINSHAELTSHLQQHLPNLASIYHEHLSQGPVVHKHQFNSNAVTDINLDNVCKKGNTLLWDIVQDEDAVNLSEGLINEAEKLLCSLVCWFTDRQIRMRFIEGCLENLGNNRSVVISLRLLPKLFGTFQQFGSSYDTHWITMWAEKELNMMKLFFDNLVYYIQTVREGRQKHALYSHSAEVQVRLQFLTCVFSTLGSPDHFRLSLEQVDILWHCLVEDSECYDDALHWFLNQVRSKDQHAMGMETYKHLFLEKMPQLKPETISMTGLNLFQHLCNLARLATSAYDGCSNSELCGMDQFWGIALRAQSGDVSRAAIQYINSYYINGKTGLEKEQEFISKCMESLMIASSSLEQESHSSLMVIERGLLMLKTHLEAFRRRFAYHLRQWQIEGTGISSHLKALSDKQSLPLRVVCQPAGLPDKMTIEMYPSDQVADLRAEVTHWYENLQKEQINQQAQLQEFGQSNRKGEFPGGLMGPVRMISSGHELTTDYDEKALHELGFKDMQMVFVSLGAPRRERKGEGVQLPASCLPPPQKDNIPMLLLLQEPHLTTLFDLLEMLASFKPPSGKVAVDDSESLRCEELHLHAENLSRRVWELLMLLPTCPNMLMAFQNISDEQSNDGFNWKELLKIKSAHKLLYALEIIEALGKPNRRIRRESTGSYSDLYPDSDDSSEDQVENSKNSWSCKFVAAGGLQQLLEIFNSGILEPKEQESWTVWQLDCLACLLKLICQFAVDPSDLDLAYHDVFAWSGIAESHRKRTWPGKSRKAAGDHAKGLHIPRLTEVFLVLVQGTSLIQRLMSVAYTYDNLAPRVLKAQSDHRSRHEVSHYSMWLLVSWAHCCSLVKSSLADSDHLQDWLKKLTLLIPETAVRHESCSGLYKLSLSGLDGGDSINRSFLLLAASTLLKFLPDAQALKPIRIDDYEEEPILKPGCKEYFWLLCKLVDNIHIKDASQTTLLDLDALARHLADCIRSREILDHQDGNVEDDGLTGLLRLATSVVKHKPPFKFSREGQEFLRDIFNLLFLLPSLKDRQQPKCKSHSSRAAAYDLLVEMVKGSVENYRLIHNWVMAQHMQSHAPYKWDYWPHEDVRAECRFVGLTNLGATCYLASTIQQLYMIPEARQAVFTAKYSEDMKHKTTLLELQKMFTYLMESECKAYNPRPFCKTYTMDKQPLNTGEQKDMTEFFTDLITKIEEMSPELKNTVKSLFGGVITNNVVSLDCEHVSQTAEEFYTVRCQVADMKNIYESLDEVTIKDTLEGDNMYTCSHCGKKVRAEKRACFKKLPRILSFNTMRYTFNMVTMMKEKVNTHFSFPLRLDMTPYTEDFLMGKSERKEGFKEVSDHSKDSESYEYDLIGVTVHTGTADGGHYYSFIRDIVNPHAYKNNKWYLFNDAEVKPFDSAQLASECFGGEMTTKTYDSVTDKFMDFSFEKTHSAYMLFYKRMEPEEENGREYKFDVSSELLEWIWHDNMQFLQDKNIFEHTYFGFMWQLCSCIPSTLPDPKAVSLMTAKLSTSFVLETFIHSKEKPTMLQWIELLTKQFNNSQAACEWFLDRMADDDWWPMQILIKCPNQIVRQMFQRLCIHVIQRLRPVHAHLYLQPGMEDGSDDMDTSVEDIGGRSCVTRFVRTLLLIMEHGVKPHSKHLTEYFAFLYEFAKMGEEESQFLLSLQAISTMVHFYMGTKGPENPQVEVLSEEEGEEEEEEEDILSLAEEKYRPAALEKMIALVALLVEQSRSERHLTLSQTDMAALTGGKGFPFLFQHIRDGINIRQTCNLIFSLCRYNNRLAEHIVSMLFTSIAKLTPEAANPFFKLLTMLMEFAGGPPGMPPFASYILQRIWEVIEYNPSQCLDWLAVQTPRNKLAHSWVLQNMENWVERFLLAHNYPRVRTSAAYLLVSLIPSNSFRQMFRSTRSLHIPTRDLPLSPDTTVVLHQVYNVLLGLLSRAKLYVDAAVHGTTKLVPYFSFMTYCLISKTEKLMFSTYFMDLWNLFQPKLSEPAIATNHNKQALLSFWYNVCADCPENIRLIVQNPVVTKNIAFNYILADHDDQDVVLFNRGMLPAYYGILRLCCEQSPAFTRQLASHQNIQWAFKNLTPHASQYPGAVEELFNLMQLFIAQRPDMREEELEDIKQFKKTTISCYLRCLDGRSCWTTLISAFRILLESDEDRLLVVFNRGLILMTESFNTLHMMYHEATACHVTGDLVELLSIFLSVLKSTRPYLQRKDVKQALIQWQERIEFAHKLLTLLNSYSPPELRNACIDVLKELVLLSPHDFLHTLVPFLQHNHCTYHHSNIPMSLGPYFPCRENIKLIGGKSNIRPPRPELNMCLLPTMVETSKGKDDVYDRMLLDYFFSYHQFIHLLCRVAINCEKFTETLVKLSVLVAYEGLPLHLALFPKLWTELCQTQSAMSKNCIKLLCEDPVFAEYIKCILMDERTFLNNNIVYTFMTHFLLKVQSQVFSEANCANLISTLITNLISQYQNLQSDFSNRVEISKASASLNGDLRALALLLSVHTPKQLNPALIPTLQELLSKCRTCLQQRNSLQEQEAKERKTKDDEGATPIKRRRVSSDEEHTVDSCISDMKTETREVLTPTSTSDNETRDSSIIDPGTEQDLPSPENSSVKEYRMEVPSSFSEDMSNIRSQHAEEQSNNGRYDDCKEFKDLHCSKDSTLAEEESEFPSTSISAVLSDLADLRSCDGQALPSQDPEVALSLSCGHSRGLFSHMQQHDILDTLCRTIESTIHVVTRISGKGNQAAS

Cl.O=C(CCl)N1CC(c2ccc(Br)cn2)C1
inactive: USP34 -0.16 | USP36 -0.222 | USP38 -0.0763 | USP39 -0.11 | USP4 -0.285
